Entries with a potency or affinity are not part of this list.
Key:
[1] = tested on: Klebsiella pneumoniae; settings: Concentration 32 ug.mL-1;; ASSAY_TEST Inhibition of Bacterial Growth; detection method Absorption (OD600); MEDIA CAMHB; plate type 384well; NBS; CORNING #3640; time 18 hr
[2] = tested on: Candida albicans; settings: Concentration 32 ug.mL-1; ASSAY_TEST Inhibition of Fungal Growth; detection method Absorption (OD530)
[3] = tested on: Cryptococcus neoformans; settings: Concentration 32 ug.mL-1; ASSAY_TEST Inhibition of Fungal Growth; detection method Resazurin; Absorption (OD600-OD570); plate type 384well; NBS; CORNING #3640

| SMILES | Inhibition [1] [%] | Inhibition [2] [%] | Inhibition [3] [%] |
| --- | --- | --- | --- |
| CC1CCc2c(sc3ncn4c(=O)n(CC(=O)Nc5ccc6c(c5)CCC6)nc4c23)C1 (centres undefined) | 13.08 | 4.62 | -27.54 |
| CSc1cccc(NC(=O)Cn2nc3c(SCc4ccc(Cl)cc4)nccn3c2=O)c1 | 7.71 | 19.01 | -40.36 |
| Cc1ccc(-c2cc3c4nn(CC(=O)NCc5ccc(Cl)cc5)c(=O)n4ccn3n2)cc1C | 7.6 | 2 | -10.6 |
| CCOc1ccc(-n2ccn3c(SCC(=O)Nc4ccccc4C(F)(F)F)nnc3c2=O)cc1 | 17.14 | 2.4 | -14.22 |
| CCOc1ccccc1NC(=O)Cn1nc2c(Sc3cccc(C)c3)nccn2c1=O | 9.01 | 0.35 | -13.32 |
| O=C(CSc1nnc2c(=O)n(-c3ccccc3)ccn12)Nc1cccc(Cl)c1 | 1.21 | -0.19 | -20.21 |
| CC(=O)c1cccc(NC(=O)CSc2nc3ccccc3n3c(C)nnc23)c1 | 2.18 | 5.91 | -6.11 |
| Cc1nnc2ccc(S(=O)(=O)N(Cc3ccc(F)cc3)c3ccc4c(c3)OCO4)cn12 | 13.79 | 1.73 | -7.24 |
| CCCc1nnc2c(=O)n(CC(=O)Nc3ccc(NC(C)=O)cc3)c3ccccc3n12 | 9.56 | -0.49 | -26.74 |
| CCOc1ccc(NC(=O)Cn2nc3c4c5c(sc4ncn3c2=O)CCCC5)cc1 | 5.11 | 2.52 | -9.01 |
| CCc1ccccc1NC(=O)Cn1nc2n(C)c(=O)c3c(c(-c4ccccc4)cn3C)n2c1=O | 1.01 | 6.61 | -4.79 |
| Cc1nnc2ccc(S(=O)(=O)N(Cc3ccccc3F)c3ccc(Cl)cc3)cn12 | -3.84 | 0.4 | -8.97 |
| CCOC(=O)c1ccc(NC(=O)CSc2nc3ccccc3n3c(C(C)C)nnc23)cc1 | 8.56 | -0.16 | -11.29 |
| CCc1ccccc1NC(=O)Cn1nc2c(Sc3ccccc3CC)nccn2c1=O | 12.45 | 3.69 | -11.06 |
| O=C(CSc1nnc2c(=O)n(-c3ccc(Br)cc3)ccn12)Nc1cc(F)ccc1F | 10.57 | 7.34 | -16.33 |
| Cc1ccc(C(=O)C(C)Sc2nnc3c(=O)n(-c4ccc(F)c(F)c4)ccn23)cc1C (centres undefined) | -0.54 | 2.5 | -3.72 |
| O=C(Cn1nc2c(Oc3ccccc3)nccn2c1=O)Nc1ccccc1C(F)(F)F | 6.19 | 0.13 | -8.9 |
| O=C(Cn1nc2ccc(-c3ccc(Cl)cc3)nn2c1=O)N1CCN(c2ccc(F)cc2)CC1 | -0.53 | 2.31 | -8.76 |
| CCOc1ccc(-n2ccn3c(SCC(N)=O)nnc3c2=O)cc1 | 16.24 | 1.43 | -5.27 |
| COc1ccc(-c2cc3c4nnc(SCC(=O)Nc5cccc(Cl)c5C)n4ccn3n2)cc1 | -3.16 | 6.33 | -18.63 |
| CCc1ccccc1NC(=O)CSc1nnc2c(=O)n(-c3ccccc3)ccn12 | 11.56 | -0.14 | -23.92 |
| Cc1c(Cl)cccc1-n1ccn2c(=O)n(Cc3cccc(Cl)c3)nc2c1=O | 5.86 | 2.56 | -15.28 |
| O=S(=O)(c1ccc2nncn2c1)N(Cc1cccc(F)c1)c1cc(F)cc(F)c1 | 12.28 | 4.13 | -6.89 |
| CCc1ccccc1NC(=O)Cn1nc2cc(C)nc(Nc3ccc(F)c(C)c3)n2c1=O | 11.82 | 5.42 | -2.36 |
| O=C(Cn1nc2c(SCc3ccccc3)nccn2c1=O)NCc1ccccc1 | -8.41 | 20.32 | -13.69 |
| COc1cc(OC)c(NC(=O)Cn2nc3ccc(Sc4cccc(F)c4)nn3c2=O)cc1Cl | 2.02 | 6.91 | -5.99 |
| COc1ccc(NC(=O)CSc2nc3ccccc3n3c(C(C)C)nnc23)c(OC)c1 | 7.3 | 2.71 | -21.27 |
| O=C(Cn1nc2ccc(SCc3ccc(Cl)cc3)nn2c1=O)Nc1ccc2c(c1)CCC2 | 12.2 | 7.4 | -25.38 |
